# Source: PubChem
# Tau fibril FP: blocks human tau fibril formation measured by polarization. P10636. actives 0.39% (n = 280,000). K18 P301L tau heparin fibrillization, Alexa594 FP, 6 h. Potency, µM (series often up to 57.7 µM), for the others: top-dose activity, negative = inhibition, most hits filed as inhibitors; note: potency is the fitted concentration of half-maximal effect; nearly all actives have a fitted effect of over 55% in size
# Target sequence (P10636 561-689 P618L limits assumed): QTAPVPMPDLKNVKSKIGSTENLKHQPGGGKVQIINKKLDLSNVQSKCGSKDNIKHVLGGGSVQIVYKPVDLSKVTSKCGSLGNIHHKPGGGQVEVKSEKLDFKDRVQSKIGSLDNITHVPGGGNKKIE
#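 FP of Alexa 594-tau after heparin (20 uM) induction. Substrate: human K18 P301L, 15 uM unlabeled, 0.24 uM labeled. Buffer 100 mM sodium acetate pH 7. 6 hr, 37 C.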
# Tau fluor counter: counter-screen for tau fibril formation inhibitors. tau K18 P301L Alexa594 fluorescence, heparin fibrillization. Potency, µM (highest dose often 57.7 µM), for inactives: at the highest dose activity change, negative = decrease. actives 0.93% (n = 280,000); note: potency is the fitted concentration of half-maximal effect; nearly all actives have a fitted effect of over 55% in size
#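 Human tau K18 P301L (15 uM unlabeled, 0.24 uM Alexa 594-labeled) in 100 mM sodium acetate pH 7 with 20 uM heparin, 6 hr at 37 C. ThT 30 uM added, 1 hr ambient; Alexa 594 FP and total fluorescence read at 555/632 nm.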
# FBPA coupling cs: counter-screen for Giardia aldolase inhibitors: coupling enzyme system; activity change, negative = inhibition, % at 58.2 µM, hits read low; actives 0.67% (n = 290,000); coupling enzyme system counterscreen, AmpLite Red fluorescence; in the data active = activity change below about -30%
#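 Final compound at 57.5 uM, incubated 10 min at RT with coupling enzyme reagent (glyceraldehyde-3-phosphate), then 20 min with substrate and AmpLite Red detection. Fluorescence read at 525/598 nm; tests interference with the coupling assay, not aldolase inhibition.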
# Sfp PPTase inh: Sfp phosphopantetheinyl transferase inhibition. Q9F4F7. Biochemical Sfp PPTase activity, qHTS. Potency, µM, for inactives: largest response in the series, negative = inhibition, usual class: inhibitors. actives 3.5% (n = 310,000);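 note: the enzyme is Sfp with the accession as filed and its product quenches rhodamine fluorescence; potency is the fitted concentration of half-maximal effect; 0% = enzyme reaction without inhibitor and -100% = no enzyme wells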
#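 With Hepes-Na pH 7.6 buffer containing 10 mM MgCl2, Sfp (15 nM) modified BHQ-2-YbbR (12.5 uM) using rhodamine-CoA (5 uM). Two reads 30 minutes apart at 525/598 nm yielded each well's rate.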
# KDM4E inh: blocks human JMJD2E demethylase activity. B2RXH2. JMJD2E catalytic domain, FDH-coupled NADH fluorescence (FDH is formaldehyde dehydrogenase). Potency, µM (doses to about 57.1 µM), inactives show at the top dose activity change, negative = inhibition, most hits filed as inhibitors. actives 1.6% (n = 230,000); active = well fitted inhibition curve with a large enough effect, not every such curve was filed as active; inconclusive = small, poorly fitted or top-dose-only effect, or another doubt; inactive = no such curve, though single readings can be large or run the other way;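 note: potency is the fitted concentration of half-maximal effect; 0% = wells with enzyme and -100% = buffer wells without enzyme; nearly all actives have a fitted effect of over 50% in size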
# Target sequence (B2RXH2 1-337 limits assumed): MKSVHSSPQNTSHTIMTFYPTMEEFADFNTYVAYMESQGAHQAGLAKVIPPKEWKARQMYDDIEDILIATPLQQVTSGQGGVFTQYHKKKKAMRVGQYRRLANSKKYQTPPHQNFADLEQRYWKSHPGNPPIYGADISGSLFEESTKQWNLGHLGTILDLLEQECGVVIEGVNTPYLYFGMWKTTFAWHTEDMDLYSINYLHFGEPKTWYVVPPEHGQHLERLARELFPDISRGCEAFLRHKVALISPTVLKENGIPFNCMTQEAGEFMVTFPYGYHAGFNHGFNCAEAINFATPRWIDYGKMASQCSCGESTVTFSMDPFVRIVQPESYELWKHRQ
# Tau ThT inhib: blocks human tau fibril formation measured by thioflavin T | P10636 | recombinant tau K18 P301L (four-repeat tau fragment), heparin-induced fibrillization, ThT fluorescence | Potency, µM (doses to about 57.4 µM), for inactives: at the highest dose activity, negative = inhibition, most hits filed as inhibitors | actives 2.1% (n = 270,000); note: potency is the fitted concentration of half-maximal effect; nearly all actives have a fitted effect of over 55% in size
#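 Heparin-induced (20 uM) aggregation of recombinant human K18 P301L tau, 15 uM unlabeled with 0.24 uM labeled, pH 7 acetate buffer, 6 hr at 37 C with compound. Fibrils quantified by 30 uM ThT fluorescence after 1 hr ambient incubation.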
# * marks the source's active call; other numbers are inactive results; ? = inconclusive; · = no result given; ! = not active in a repeat; [ ] = dose if it differs, or a comment. An excerpt weighted towards active compounds, which were near 5.3% of everything screened. Unless noted, calls come from the whole dose curve; as a rule, active = well fitted curve in the direction sought with a large enough effect; inconclusive = small, poorly fitted or top-dose-only effect, or another doubt; inactive = no such curve, though single readings can be large; an effect the other way counts as inactive or inconclusive. Unless noted, % is set by controls: 0 for no effect and ±100 for the full control effect.
SMILES,Tau fibril FP,Tau fluor counter,FBPA coupling cs,Sfp PPTase inh,KDM4E inh,Tau ThT inhib
CC(C)OC(=O)Nc1cccc(Cl)c1,7.9%,-0.5%,0.0,-4.0%,2.8%,-8.5%
CN(C)C1C(=O)C(C(N)=O)=C(O)[C@@]2(O)C(=O)C3=C(O)c4c(O)cccc4[C@@](C)(O)C3[C@H](O)C12 (stereo not given in full),?,?,-10.0,56.2µM*,2µM*,7.08µM*
O=c1[nH]c(=O)n(C2CCCCC2)c(O)c1C1=Nc2ccccc2SC(c2ccc(Cl)cc2)C1 (stereo not given),?,?,·,·,·,-11.7%
CC1=NN(c2ccccc2)C(=O)/C1=C/c1c(O)[nH]c(=S)[nH]c1=O,?,-22.1%,6.6,50.1µM*,-16.2%,?
CC(C)(O)C1C2OC(=O)C1[C@]1(O)CC3O[C@@]34C(=O)OC2[C@@]14C (stereo not given in full),-7.7%,-7.3%,3.1,-3.7%,-3.4%,-6.1%
CCCCCCCCCC(CC)c1ccc(S(=O)(=O)O)cc1 (stereo not given),·,·,·,18.3%,·,·
CCOC(=O)C1(CCc2ccccc2)CCN(C2CCSCC2)CC1,-5.5%[2.34 µM],-4.3%[2.34 µM],-2.9,79.4µM*,?,-2.3%
O=c1[nH]c(=S)[nH]c(O)c1N=Nc1ccc(OC(F)F)cc1,6.4%,-4.0%,0.2,-3.6%,2.7%,3.98µM*
O=c1[nH]c(=O)n(-c2ccc(F)cc2)c(O)c1/C=C1\C=Nc2ccccc21,·,·,-1.5,-1.0%,·,·
CC(C)(C)c1cc(O)ccc1O,·,·,·,39.8µM*,·,·
CC(=O)c1ccc(OC(C)C)c(Cc2c(O)[nH]c(=S)[nH]c2=O)c1,?,-19.6%,2.3,22.4µM*,2.1%,?
CCN1C[C@]2(C)CC[C@H](O)[C@@]34[C@@H]5C[C@@H]6[C@@H](OC)C[C@@](O)(C5[C@H]6O)[C@@H](C[C@@H]23)[C@@H]14,-3.0%,-15.8%,·,·,6.2%,-11.0%
Cc1ccc(-n2c(O)c(C=NCc3ccccn3)c(=O)[nH]c2=S)cc1,-6.5%,-1.0%,0.5,-16.8%,-2.0%,-5.4%
CN(C)C1C(=O)C(C(N)=O)=C(O)C2(O)C(=O)C3=C(O)c4c(O)cccc4C(C)(O)C3CC12 (stereo not given),·,·,-19.1,-1.1%,·,·
CN1C[C@H](C(=O)N[C@]2(C)O[C@@]3(O)C4CCCN4C(=O)[C@H](Cc4ccccc4)N3C2=O)C[C@@H]2c3cccc4[nH]cc(c34)C[C@H]21 (stereo not given in full),3.5%,12.6µM*[quencher],-0.9,-25.4%,-5.9%,?
COc1cc(OC)cc(C(=O)N2CCC(N3CCN(c4ccccc4)CC3)CC2)c1,-1.6%,3.1%,-4.4,44.7µM*,?,-3.8%
CC(C)(C)OC(=O)c1c(N)n(Cc2ccco2)c2nc3ccccc3nc12,2.9%,?,-1.9,?,?,-14.3%
CC(C)[C@@]1(NC(=O)[C@H]2CC3c4cccc5[nH]cc(c45)C[C@H]3N(C)C2)O[C@@]2(O)C3CCCN3C(=O)[C@@H](Cc3ccccc3)N2C1=O (stereo not given in full),?,2.51µM*[quencher],·,79.4µM*!,·,?
CN(C)C(=S)SSC(=S)N(C)C,?,-18.5%,-44.8*!,3.55µM*!,25.1µM*,?
CCOC(=O)CNC(=O)CSP(=S)(OCC)OCC,2.7%,-5.4%,0.0,79.4µM*,-0.2%,-7.4%
COc1ccc(C(=O)Nc2ccc(-c3cc(C(F)(F)F)nn3-c3ccccc3)cc2)cc1OC,?,?,·,·,·,8.0%
CCOC(=O)c1c(C)n(Cc2ccc(F)cc2)c2ccc(O)cc12,20.6%,?,0.8,22.4µM*,?,-15.3%
O=c1[nH]c(=O)n(-c2ccccc2F)c(O)c1/C=C1\C=Nc2ccccc21,·,·,2.0,35.5µM*,·,·
O=C(CSc1nc(-c2cccs2)nc2cc(=O)[nH]n12)Nc1ccc(F)cc1,-3.2%,-5.4%,·,·,·,?
Cn1cccc1/C=C1\C(=O)NC(=O)N(Cc2ccccc2)C1=O,2.7%,-18.5%,6.2,-1.4%,-10.1%,?
SMILES,Tau fibril FP,Tau fluor counter,FBPA coupling cs,Sfp PPTase inh,KDM4E inh,Tau ThT inhib
CCOC(=O)c1c(C)n(Cc2ccc3c(c2)OCO3)c2ccc(O)cc12,2.5%,?,1.2,-9.5%,-22.5%,?
O=C1NC(=O)N(Cc2ccccc2Cl)C(=O)/C1=C/N1CCOCC1,?,-22.7%,4.7,10µM*,-6.6%,17.8µM*
O=C1NC(=O)C(=O)C(=O)N1,2.82µM*,-24.9%,-59.7*,14.1µM*,?,2.51µM*
CCOC(=O)c1c(C)n(COCCO)c2ccc(O)cc12,4.8%,-5.2%,-0.3,0.0%,-22.5%,?
CC1=C(O)C(=O)[C@H]2O[C@@H]2C1=O,3.98µM*,?,-10.4,3.98µM*,?,2µM*
CCN1C(=O)C(=Cc2ccc(C)s2)C(=O)N(CC)C1=S,?,-28.6%,4.5,?,-4.8%,14.1µM*
Cc1ccc(N2C(=O)NC(=O)/C(=C/c3cnn(-c4ccc(C)cc4)c3)C2=O)cc1,-5.6%,-10.3%,0.6,-3.1%,-1.7%,?
O=C1CC2OCC=C3CN4CCC56c7ccccc7N1C5[C@H]2[C@H]3C[C@H]46 (stereo not given in full) (tested in a mixture with another compound),·,·,·,21.6%,·,·
N[C@H](CCCP(=O)(O)O)C(=O)O,3.1%,-5.6%,-1.8,16.5%,?,-7.7%
COc1ccc(-c2cc(=O)c3cc(OCC(=O)OC(C)C)ccc3o2)cc1,3.6%,-12.4%,·,·,·,?
C[C@]12CC[C@H]3[C@@H](CCC4C[C@H](O)CC[C@@]43C)[C@@H]1CC[C@@H]2O (stereo not given in full),7.5%,-5.1%,·,·,1.9%,-11.0%
